Test results as given in the supplement of paper PMC10849652.
About 7,900 targets were measured; listed, in parts, are those with a hit and a random draw of the rest. About 0.6% of all pairs of compound and target were hits. Unmarked numbers belong to inactive results.

Tests used:
Experiment in all cases: log2 fold change, soluble protein after heating vs DMSO (PISA); higher = thermal stabilisation; K562 cells, 10 uM, 30 min; active = over 0.2 and 3.5 SD of the protein, either way, in both replicates (recomputed)
[1] = compound: C1=CC=C(C=C1)[C@H](COC2=CC3=C(C=C2)NC(=O)N3)NC(=O)C4=CC=CN(C4=O)CC5=CC(=C(C=C5)F)F
Summary of the method: (§1)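 Quantification of soluble protein used TMTpro 16plex LC-MS/MS, with channel sums equalised. Samples were the supernatant after 21,000xg for 90 min of pooled aliquots from K562 cells (2×10^6 cells/mL) treated with 10 μM compound for 30 min, heated for 3 min over 48°C-58°C, and extracted in PBS with 0.5% NP-40 at 4°C. Values, from duplicates, describe thermal stability against control samples on a log2 fold-change scale.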

[2] = compound: CC1=C(SC2=C1C(=N[C@H](C3=NN=C(N32)C)CC(=O)N)C4=CC=C(C=C4)Cl)C
Summary of the method: as §1

[3] = compound: CC1=C2C(=CC=C1)N=C(N(C2=O)C3=CC=CC=C3C)CN4C=NC5=C(N=CN=C54)N
Summary of the method: as §1

[4] = compound: Cc1sc2c(c1C)C(c1ccc(Cl)cc1)=N[C@@H](CC(=O)OC(C)(C)C)c1nnc(C)n1-2
Summary of the method: as §1

[5] = compound: c1ccc([C@@H]2C[C@H]2NC2CCNCC2)cc1
Summary of the method: as §1

UniProt A8MTT3, sequence (A8MTT3 whole entry, looked up): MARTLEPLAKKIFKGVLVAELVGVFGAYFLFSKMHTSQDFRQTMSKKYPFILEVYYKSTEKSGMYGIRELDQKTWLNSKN
UniProt Q53ET0, sequence (Q53ET0 whole entry, looked up): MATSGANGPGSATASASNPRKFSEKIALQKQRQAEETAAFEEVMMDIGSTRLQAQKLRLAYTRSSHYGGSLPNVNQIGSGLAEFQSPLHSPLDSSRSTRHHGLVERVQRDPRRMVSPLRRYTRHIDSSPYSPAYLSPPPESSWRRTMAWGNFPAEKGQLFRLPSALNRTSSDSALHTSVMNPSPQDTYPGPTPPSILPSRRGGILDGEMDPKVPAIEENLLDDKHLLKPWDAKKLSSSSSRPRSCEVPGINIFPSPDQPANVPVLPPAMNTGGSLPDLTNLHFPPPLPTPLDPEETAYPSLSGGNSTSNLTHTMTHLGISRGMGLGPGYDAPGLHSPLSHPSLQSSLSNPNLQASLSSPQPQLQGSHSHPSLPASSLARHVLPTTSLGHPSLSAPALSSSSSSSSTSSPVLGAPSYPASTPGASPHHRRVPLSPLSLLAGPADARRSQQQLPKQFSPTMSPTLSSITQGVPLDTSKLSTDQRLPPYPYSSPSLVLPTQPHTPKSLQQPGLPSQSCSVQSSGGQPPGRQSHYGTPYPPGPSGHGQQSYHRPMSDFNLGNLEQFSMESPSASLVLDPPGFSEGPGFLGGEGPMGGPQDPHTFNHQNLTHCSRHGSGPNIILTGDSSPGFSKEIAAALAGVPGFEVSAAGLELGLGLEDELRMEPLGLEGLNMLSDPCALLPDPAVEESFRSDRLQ
UniProt P09497, sequence (P09497 whole entry, looked up): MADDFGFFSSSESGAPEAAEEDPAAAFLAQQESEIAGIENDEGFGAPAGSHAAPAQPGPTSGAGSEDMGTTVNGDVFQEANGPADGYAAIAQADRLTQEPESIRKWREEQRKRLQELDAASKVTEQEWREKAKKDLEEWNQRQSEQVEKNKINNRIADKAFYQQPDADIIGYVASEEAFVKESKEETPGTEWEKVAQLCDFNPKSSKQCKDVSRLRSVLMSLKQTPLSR
UniProt P00915, sequence (P00915 whole entry, looked up): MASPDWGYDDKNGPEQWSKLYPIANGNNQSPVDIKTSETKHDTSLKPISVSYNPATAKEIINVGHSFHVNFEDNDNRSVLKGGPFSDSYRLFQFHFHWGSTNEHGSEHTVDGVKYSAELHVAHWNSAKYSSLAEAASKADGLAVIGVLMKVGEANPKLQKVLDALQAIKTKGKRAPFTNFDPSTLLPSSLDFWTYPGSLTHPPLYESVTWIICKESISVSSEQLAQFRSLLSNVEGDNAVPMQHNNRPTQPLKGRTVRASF
UniProt Q14790, sequence (Q14790 whole entry, looked up): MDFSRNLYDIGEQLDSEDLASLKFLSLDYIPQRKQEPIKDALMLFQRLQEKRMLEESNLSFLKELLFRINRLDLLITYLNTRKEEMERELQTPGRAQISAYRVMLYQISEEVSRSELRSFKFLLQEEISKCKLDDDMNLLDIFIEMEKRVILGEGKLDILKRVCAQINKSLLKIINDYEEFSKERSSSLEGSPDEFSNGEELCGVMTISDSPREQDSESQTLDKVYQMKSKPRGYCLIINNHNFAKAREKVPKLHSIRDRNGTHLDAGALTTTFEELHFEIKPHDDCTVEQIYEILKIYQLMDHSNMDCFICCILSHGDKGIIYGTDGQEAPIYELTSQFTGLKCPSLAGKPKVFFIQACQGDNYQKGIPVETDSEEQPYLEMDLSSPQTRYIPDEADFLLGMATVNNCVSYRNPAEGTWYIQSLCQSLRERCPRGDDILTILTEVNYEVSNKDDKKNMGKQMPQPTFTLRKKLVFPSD
UniProt O75122, sequence (O75122 whole entry, looked up): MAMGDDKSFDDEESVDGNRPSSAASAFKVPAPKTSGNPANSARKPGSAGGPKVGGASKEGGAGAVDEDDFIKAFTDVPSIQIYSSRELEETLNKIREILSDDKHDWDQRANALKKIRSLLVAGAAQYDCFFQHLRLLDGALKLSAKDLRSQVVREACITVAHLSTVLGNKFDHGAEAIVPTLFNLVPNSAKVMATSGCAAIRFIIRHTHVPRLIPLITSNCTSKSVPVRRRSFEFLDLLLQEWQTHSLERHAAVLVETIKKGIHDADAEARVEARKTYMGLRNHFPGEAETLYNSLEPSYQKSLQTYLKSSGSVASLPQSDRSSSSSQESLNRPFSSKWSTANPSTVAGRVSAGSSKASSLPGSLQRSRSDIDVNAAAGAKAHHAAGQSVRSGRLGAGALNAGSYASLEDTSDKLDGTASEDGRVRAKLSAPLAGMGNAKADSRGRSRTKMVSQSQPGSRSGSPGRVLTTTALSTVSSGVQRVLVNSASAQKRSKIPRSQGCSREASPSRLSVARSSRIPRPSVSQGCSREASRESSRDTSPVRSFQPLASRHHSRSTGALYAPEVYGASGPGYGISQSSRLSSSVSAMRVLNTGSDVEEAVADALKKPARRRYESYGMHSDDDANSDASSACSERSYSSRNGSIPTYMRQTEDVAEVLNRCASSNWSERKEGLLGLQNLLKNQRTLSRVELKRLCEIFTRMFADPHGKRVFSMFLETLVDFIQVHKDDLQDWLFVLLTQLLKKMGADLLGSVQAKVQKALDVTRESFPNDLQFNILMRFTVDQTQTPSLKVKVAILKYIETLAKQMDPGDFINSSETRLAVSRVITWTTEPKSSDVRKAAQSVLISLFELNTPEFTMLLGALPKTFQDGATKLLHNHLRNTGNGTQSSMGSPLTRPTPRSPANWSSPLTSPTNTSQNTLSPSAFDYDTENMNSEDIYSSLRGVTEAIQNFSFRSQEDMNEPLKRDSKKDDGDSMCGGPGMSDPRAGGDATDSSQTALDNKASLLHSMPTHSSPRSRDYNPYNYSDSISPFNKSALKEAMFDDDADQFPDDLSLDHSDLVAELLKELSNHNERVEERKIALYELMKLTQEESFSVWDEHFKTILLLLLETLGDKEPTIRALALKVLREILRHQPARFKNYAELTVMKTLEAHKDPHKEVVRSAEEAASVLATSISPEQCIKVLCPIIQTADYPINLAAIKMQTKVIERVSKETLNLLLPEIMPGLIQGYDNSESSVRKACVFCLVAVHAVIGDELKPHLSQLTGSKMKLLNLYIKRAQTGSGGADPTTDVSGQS
UniProt Q6ZU80, sequence (Q6ZU80 whole entry, looked up): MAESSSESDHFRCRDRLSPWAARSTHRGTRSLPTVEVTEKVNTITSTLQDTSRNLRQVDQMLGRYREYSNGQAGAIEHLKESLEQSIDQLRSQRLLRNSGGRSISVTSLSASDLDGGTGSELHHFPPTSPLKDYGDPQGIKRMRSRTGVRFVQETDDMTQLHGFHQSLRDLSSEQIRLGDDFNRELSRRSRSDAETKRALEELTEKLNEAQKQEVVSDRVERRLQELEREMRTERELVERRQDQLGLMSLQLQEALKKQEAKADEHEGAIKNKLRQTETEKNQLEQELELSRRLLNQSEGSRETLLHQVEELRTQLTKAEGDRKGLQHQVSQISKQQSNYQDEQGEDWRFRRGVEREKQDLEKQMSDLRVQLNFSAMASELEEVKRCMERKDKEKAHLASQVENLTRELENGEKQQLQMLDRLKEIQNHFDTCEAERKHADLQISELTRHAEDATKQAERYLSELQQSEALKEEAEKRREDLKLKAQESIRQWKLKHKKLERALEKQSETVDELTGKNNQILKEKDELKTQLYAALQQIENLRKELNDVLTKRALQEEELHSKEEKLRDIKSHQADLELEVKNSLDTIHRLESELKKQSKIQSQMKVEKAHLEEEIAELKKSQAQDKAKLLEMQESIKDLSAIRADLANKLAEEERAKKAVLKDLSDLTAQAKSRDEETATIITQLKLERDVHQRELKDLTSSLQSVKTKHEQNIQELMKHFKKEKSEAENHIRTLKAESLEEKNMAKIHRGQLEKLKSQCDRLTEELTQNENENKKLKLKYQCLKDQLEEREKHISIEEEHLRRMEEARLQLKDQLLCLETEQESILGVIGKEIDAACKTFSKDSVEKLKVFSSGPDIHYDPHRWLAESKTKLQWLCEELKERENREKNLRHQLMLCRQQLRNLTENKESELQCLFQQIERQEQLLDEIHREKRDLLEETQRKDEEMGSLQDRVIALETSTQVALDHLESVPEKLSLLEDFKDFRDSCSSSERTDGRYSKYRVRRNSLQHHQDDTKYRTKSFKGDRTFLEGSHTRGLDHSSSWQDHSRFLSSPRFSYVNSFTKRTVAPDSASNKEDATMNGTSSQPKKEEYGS
UniProt Q8N684, sequence (Q8N684 whole entry, looked up): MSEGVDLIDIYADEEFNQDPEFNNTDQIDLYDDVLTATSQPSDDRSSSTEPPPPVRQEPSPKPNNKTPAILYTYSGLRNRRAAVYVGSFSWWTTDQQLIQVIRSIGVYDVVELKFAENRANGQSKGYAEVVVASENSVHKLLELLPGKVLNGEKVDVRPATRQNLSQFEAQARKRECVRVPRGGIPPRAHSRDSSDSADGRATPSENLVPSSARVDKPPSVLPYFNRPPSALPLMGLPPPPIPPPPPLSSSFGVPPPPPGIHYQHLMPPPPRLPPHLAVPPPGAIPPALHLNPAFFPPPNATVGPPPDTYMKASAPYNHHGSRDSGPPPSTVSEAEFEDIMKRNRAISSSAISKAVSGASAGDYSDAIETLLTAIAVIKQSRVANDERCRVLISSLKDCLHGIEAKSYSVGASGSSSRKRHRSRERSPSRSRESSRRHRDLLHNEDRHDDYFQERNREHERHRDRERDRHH
UniProt Q9UIB8, sequence (Q9UIB8 whole entry, looked up): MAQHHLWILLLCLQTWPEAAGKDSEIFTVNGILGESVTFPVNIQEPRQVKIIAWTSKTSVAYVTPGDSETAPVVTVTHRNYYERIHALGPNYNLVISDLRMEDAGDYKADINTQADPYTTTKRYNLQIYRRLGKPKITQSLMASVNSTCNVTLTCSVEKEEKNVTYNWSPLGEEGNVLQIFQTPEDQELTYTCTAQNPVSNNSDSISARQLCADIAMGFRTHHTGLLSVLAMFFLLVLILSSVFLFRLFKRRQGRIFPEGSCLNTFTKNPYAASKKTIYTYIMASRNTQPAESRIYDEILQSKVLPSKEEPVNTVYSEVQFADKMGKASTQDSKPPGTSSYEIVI

| Target | log2 fold change [1] | log2 fold change [2] | log2 fold change [3] | log2 fold change [4] | log2 fold change [5] |
| --- | --- | --- | --- | --- | --- |
| CPSF7 isoform 3 (UniProt Q8N684) | 0.007 | 0.013 | -0.012 | 0.017 | -0.013 |
| CLTB (UniProt P09497) | 0.021 | -0.01 | -0.016 | -0.01 | -0.02 |
| CCDC82 (UniProt Q8N4S0) | -0.018 | 0.056 | 0.033 | 0.043 | 0.004 |
| COQ9 (UniProt O75208) | -0.068 | -0.025 | 0.053 | -0.081 | 0.036 |
| CS (UniProt O75390) | -0.043 | 0.089 | 0.053 | -0.015 | -0.016 |
| C4orf33 (UniProt Q8N1A6) | -0.041 | 0.176 | 0.066 | 0.024 | -0.003 |
| CD81 (UniProt P60033) | -0.083 | -0.013 | -0.035 | 0.03 | 0.109 |
| CCAR1 (UniProt Q8IX12) | -0.129 | 0.061 | 0.043 | 0.044 | -0.043 |
| CLPTM1L (UniProt G5E9Z2) | -0.22 | 0.148 | -0.012 | -0.07 | -0.1 |
| CDK13 (UniProt Q14004) | 0.031 | 0.019 | -0.017 | 0.161 | -0.004 |
| CD151 (UniProt P48509) | -0.126 | 0.049 | 0.031 | -0.046 | 0.101 |
| CNOT2 (UniProt Q9NZN8) | 0.024 | -0.014 | 0.056 | 0.031 | -0.002 |
| CEP128 (UniProt Q6ZU80) | -0.039 | 0.099 | 0.216 | 0.104 | 0.041 |
| CNOT7 (UniProt Q9UIV1) | -0.024 | -0.053 | 0.068 | -0.032 | 0.002 |
| CCNH (UniProt P51946) | 0.02 | -0.035 | 0.032 | 0.002 | 0.033 |
| CA1 (UniProt P00915) | -0.007 | 0.039 | 0.019 | 0.007 | 0.018 |
| CLPP (UniProt Q16740) | 0.037 | 0.153 | 0.093 | -0.124 | 0.008 |
| CBS (UniProt P35520) | -0.029 | 0.07 | 0.016 | -0.014 | -0.026 |
| CASP3 (UniProt P42574) | 0.018 | 0.004 | -0.005 | -0.055 | 0.003 |
| CAV2 (UniProt P51636) | 0 | – | – | -0.046 | – |
| C5orf30 (UniProt Q96GV9) | – | – | – | -0.417 | – |
| CFAP47 (UniProt Q6ZTR5) | 0.068 | – | 0.173 | – | – |
| CHPT1 (UniProt Q8WUD6) | – | 0.003 | – | -0.198 | 0.11 |
| CLASP2 (UniProt O75122) | 0.059 | 0.117 | – | – | -0.222 |
| CD84 (UniProt Q9UIB8) | – | 0.167 | – | -0.079 | 0.086 |
| C1D (UniProt Q13901) | -0.019 | – | 0.028 | 0.074 | – |
| COMMD1 (UniProt Q8N668) | 0.099 | – | 0.007 | 0.162 | – |

| Target | log2 fold change [1] | log2 fold change [2] | log2 fold change [3] | log2 fold change [4] | log2 fold change [5] |
| --- | --- | --- | --- | --- | --- |
| COG2 (UniProt Q14746) | – | 0.063 | – | 0.141 | -0.004 |
| CEBPZOS (UniProt A8MTT3) | -0.044 | – | -0.105 | -0.022 | – |
| CRLS1 (UniProt Q9UJA2) | – | -0.005 | -0.034 | -0.01 | 0.003 |
| COX7C (UniProt P15954) | -0.023 | – | -0.073 | -0.079 | – |
| CPNE5 (UniProt Q9HCH3) | – | -0.16 | – | 0.146 | -0.035 |
| CKS2 (UniProt P33552) | -0.084 | – | – | -0.08 | – |
| CDK2AP2 (UniProt O75956) | 0.026 | -0.017 | – | – | 0.012 |
| CDK19 (UniProt Q9BWU1) | – | 0.035 | 0.05 | 0.021 | 0.019 |
| C19orf54 (UniProt Q5BKX5) | – | -0.014 | 0.059 | 0.004 | 0.114 |
| CASP8 isoform 9 (UniProt Q14790) | -0.013 | – | 0.052 | 0.033 | – |
| CCNT2 (UniProt O60583) | – | – | – | 0.061 | – |
| CASP9 (UniProt P55211) | – | -0.045 | 0.102 | 0.05 | 0.12 |
| C22orf39 (UniProt Q6P5X5) | 0.126 | 0.145 | – | -0.06 | -0.037 |
| CHST10 (UniProt O43529) | 0.004 | -0.064 | – | -0.052 | 0.044 |
| CDCA2 (UniProt Q69YH5) | – | 0.035 | 0.05 | -0.003 | -0.077 |
| CLCN5 isoform 2 (UniProt P51795) | – | 0.028 | -0.023 | 0.024 | -0.053 |
| C15orf41 (UniProt Q9Y2V0) | – | 0.081 | 0.014 | -0.011 | 0.149 |
| CAB39L (UniProt Q9H9S4) | 0.088 | – | 0.201 | 0.285 | – |
| COMMD3-BMI1 (UniProt R4GMX3) | – | -0.114 | – | 0.002 | 0.154 |
| COX17 (UniProt Q14061) | – | 0.12 | 0.022 | -0.073 | -0.085 |
| CRTC2 (UniProt Q53ET0) | 0.006 | – | -0.075 | 0.052 | – |
| CRTC1 isoform 2 (UniProt Q6UUV9) | -0.036 | – | 0.018 | 0.046 | – |
| CNN1 (UniProt P51911) | – | 0.228 | -0.063 | -0.004 | 0.156 |
| COPS3 isoform 2 (UniProt Q9UNS2) | 0.009 | – | 0.2 | 0.04 | – |
| C6orf120 (UniProt Q7Z4R8) | -0.018 | – | 0.37 (active) | -0.038 | – |
| CHAF1A (UniProt Q13111) | 0.045 | -0.026 | – | – | -0.045 |
| CA1 (UniProt E5RIF9) | -0.021 | – | 0.187 | 0.143 | – |
